Consider 7 molecules from PubChem BioAssay (NCI).

Test systems include NCI-H23 lung; NCI-H226 lung; NCI-H322M lung; HOP-62 NSCLC; NCI-H460 lung; HOP-92 NSCLC; NCI-H522 lung; A549/ATCC NSCLC; 786-0 renal; COLO 205 colon; DU-145 prostate; K-562 leukemia; MALME-3M melanoma; MDA-MB-231 breast; RXF 393 renal; SF-268 CNS; SF-295 CNS; SF-539 CNS; UACC-257 melanoma; M14 melanoma.
Common to all, as to assay: NCI-60 one-dose screen, 48 h (100 = growth as untreated, 0 = no growth, -100 = all killed)
Common to all, as to details: 10 µM unless noted

The panel holds about 83,000 compounds, 20% with a hit somewhere; the sample as a whole holds those more often.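 Plates (96-well) were seeded with cells, treated with compound at one concentration, and incubated for 48 hours before percent growth was determined.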 Unmarked numbers belong to inactive results. Activity calls are given as the source filed them. Rule for the calls: active = growth percent below 10; inactive = the rest.

For `C=C(C)[C@@H]1CC[C@]2(C(=O)O)CC[C@]3(C)[C@H](CC[C@@H]4[C@@]5(C)CCC(N)C(C)(C)[C@@H]5CC[C@]43C)[C@@H]12` (stereo not given in full), the growth was 81.5% with NCI-H23 lung; 100% in the assay with NCI-H226 lung; 68.9% in the assay with NCI-H322M lung; 80.4% in the assay on HOP-62 NSCLC; 33.1% in the assay with NCI-H460 lung; 88.1% in the assay on HOP-92 NSCLC. The growth was 11.7% in the assay on NCI-H522 lung; 47.9% in the assay on A549/ATCC NSCLC; 0.398% (active) with 786-0 renal; -21.4% (active) with COLO 205 colon; 33.1% in the assay with DU-145 prostate; -28.2% (active) with K-562 leukemia. The growth was -61.3% (active) in the assay on MALME-3M melanoma; 18.3% with MDA-MB-231 breast; 81.3% with RXF 393 renal; 91.3% in the assay on SF-268 CNS; 73.7% in the assay with SF-295 CNS; 96.5% with SF-539 CNS. The figures for the growth with UACC-257 melanoma and with M14 melanoma were 93.2% and 27.1%, respectively.
`O=C1C(=C(O)c2ccccc2)C(=O)c2ccccc21`: the growth was 103% in the assay with NCI-H23 lung; 104% in the assay with NCI-H226 lung; 109% in the assay on NCI-H322M lung; 99.5% in the assay with HOP-62 NSCLC; 116% in the assay with NCI-H460 lung; 88% in the assay on HOP-92 NSCLC. Moreover, the growth is 101% in the assay with NCI-H522 lung; 105% in the assay on A549/ATCC NSCLC; 95.6% in the assay with 786-0 renal; 121% in the assay on COLO 205 colon; 104% in the assay with DU-145 prostate; 95.4% in the assay with K-562 leukemia. Moreover, the growth in the assay on MALME-3M melanoma was 103%; with MDA-MB-231 breast, 107%; in the assay with RXF 393 renal, 135%; with SF-268 CNS, 95.2%; with SF-295 CNS, 105%; in the assay on SF-539 CNS, 100%. Further, the growth in the assay on UACC-257 melanoma was 108%; in the assay with M14 melanoma it was 102%.
Regarding `CN1CCN(Cc2ccc(NC(=O)c3cccc(C#Cc4c(N)ncc5ccc(F)cc45)c3)cc2C(F)(F)F)CC1`, the growth was -78.2% (active) with NCI-H23 lung; 4.59% (active) in the assay on NCI-H226 lung; 3.59% (active) in the assay with NCI-H322M lung; -36.4% (active) in the assay with HOP-62 NSCLC; -92.3% (active) with NCI-H460 lung; -49.4% (active) in the assay on HOP-92 NSCLC. Also, the growth in the assay on NCI-H522 lung is -61.1% (active); with A549/ATCC NSCLC it was -69.6% (active); in the assay on 786-0 renal, -83.2% (active); in the assay on COLO 205 colon it was -59.6% (active); with DU-145 prostate, -89.9% (active); in the assay with K-562 leukemia, -29.5% (active). In addition, the growth with MALME-3M melanoma was -54.5% (active); in the assay on MDA-MB-231 breast, -79% (active); with RXF 393 renal, -89.6% (active); with SF-268 CNS, -45.8% (active); in the assay with SF-295 CNS, -65.4% (active); with SF-539 CNS, -94.5% (active). For the same molecule, the growth was -62.5% (active) with UACC-257 melanoma and -71% (active) in the assay on M14 melanoma.
For `C/C=C(/C)C(=O)O[C@@H]1CC(C)(C)CC2C34OC(=O)[C@@]21CC[C@@]3(C)[C@]1(C)CCC2C(C)(C)C(=O)CC[C@]2(C)C1C[C@@H]4Cl` (stereo not given in full), the growth with NCI-H23 lung was 95.4%; with NCI-H226 lung it was 86.7%; in the assay with NCI-H322M lung, 98.2%; in the assay with HOP-62 NSCLC, 94.5%; in the assay on NCI-H460 lung it was 97.7%; in the assay with HOP-92 NSCLC it was 74.7%. The growth with NCI-H522 lung was 93%; in the assay on A549/ATCC NSCLC it was 91%; in the assay on 786-0 renal, 90.4%; in the assay with COLO 205 colon, 98.8%; in the assay on DU-145 prostate it was 104%; with K-562 leukemia it was 85.6%. Further, the growth in the assay on MALME-3M melanoma was 90.8%; in the assay with MDA-MB-231 breast it was 93.4%; in the assay on RXF 393 renal, 108%; with SF-268 CNS it was 93%; in the assay with SF-295 CNS, 97.3%; with SF-539 CNS it was 85%. For the same molecule, the growth with UACC-257 melanoma was 89.8%; with M14 melanoma it was 93.1%.
As for `CCOC(=O)CC1CSC(c2cccc(Cl)c2)=N1` (stereo not given), the growth was 94.6% in the assay on NCI-H23 lung; 113% with NCI-H226 lung; 93.3% in the assay on NCI-H322M lung; 111% in the assay on HOP-62 NSCLC; 108% in the assay with NCI-H460 lung; 119% with HOP-92 NSCLC. The growth with NCI-H522 lung was 101%; in the assay with A549/ATCC NSCLC, 95.3%; in the assay on 786-0 renal, 84.8%; in the assay on COLO 205 colon it was 120%; in the assay with DU-145 prostate it was 111%; in the assay on K-562 leukemia it was 92.9%. For the same molecule, the growth in the assay on MALME-3M melanoma was 108%; in the assay with MDA-MB-231 breast, 105%; in the assay on RXF 393 renal it was 106%; with SF-268 CNS, 101%; in the assay on SF-295 CNS, 102%; in the assay on SF-539 CNS it was 114%. Moreover, the growth in the assay with UACC-257 melanoma is 99.1%; with M14 melanoma, 101%.
Take `C#Cc1cc(C(=O)Nc2ccc(CN3CCN(C)CC3)c(C(F)(F)F)c2)ccc1C`: the growth in the assay with NCI-H23 lung was 88.2%; in the assay on NCI-H226 lung, 83.6%; in the assay on NCI-H322M lung, 88.5%; in the assay with HOP-62 NSCLC, 88.5%; in the assay with NCI-H460 lung, 71.6%; in the assay on HOP-92 NSCLC, 58.5%. The growth was 96.1% with NCI-H522 lung; 70.8% in the assay on A549/ATCC NSCLC; 52.2% with 786-0 renal; 56.3% in the assay with COLO 205 colon; 85.8% in the assay on DU-145 prostate; 7.97% (active) in the assay with K-562 leukemia. Also, the growth with MALME-3M melanoma is 23.6%; in the assay on MDA-MB-231 breast, 59.2%; in the assay with RXF 393 renal, 76.3%; with SF-268 CNS it was 82.5%; in the assay on SF-295 CNS, 77%; in the assay on SF-539 CNS, 44%. Further, the growth was -32.9% (active) in the assay on UACC-257 melanoma and -70.4% (active) in the assay on M14 melanoma.
Regarding `Cc1ccc(-c2nc3nc(-c4ccccc4)nc(N4CCCNCC4)c3o2)cc1`, the growth in the assay with NCI-H23 lung was 19.4%; with NCI-H226 lung it was 88.9%; in the assay on NCI-H322M lung it was -6.9% (active); in the assay with HOP-62 NSCLC, -27.1% (active); in the assay on NCI-H460 lung, -57.7% (active); with HOP-92 NSCLC it was -33.5% (active). The growth in the assay with NCI-H522 lung is -69.6% (active); in the assay with A549/ATCC NSCLC it was -66.5% (active); with 786-0 renal, -97.1% (active); with COLO 205 colon, -86.9% (active); in the assay with DU-145 prostate, -25.5% (active); in the assay with K-562 leukemia, -76.4% (active). Also, the growth with MALME-3M melanoma was -85.5% (active); in the assay with MDA-MB-231 breast, -86.9% (active); with RXF 393 renal, -73.2% (active); in the assay on SF-268 CNS it was -26.3% (active); in the assay with SF-295 CNS, -87.3% (active); with SF-539 CNS it was -88.5% (active). Besides, the growth in the assay with UACC-257 melanoma was 4.04% (active); with M14 melanoma, -93.9% (active).
